Measurements published in PubChem BioAssay (NCI).
Values joined by “and” are separate entries in the source; they are usually repeats but may differ in a detail not shown here. Identical values can stand only once. About 83,000 compounds went through this panel and 20% of them were active in at least one assay; those are over-represented in the sample as a whole.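 Results are percent growth after 48 hours of single-concentration exposure. 100 means growth as in untreated cells, lower positive values show inhibition; negative values down to -100 show cell death.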 Active and inactive are the calls of the source. Rule for the calls: active = growth percent below 10; inactive = the rest.

system: MCF7 breast; assay: NCI-60 one-dose screen, 48 h (100 = growth as untreated, 0 = no growth, -100 = all killed); settings: 10 µM unless noted

| SMILES | growth |
| --- | --- |
| CCC(C)C1(O)OC2CC3(C)OC(=CC3=O)/C(C)=C\C3OC(=O)C1(C)C32 (stereo not drawn) | -50% [100 µM] (active) and -100% [100 µM] (active) |
| O=C1c2cccnc2-c2nccc3ccnc1c23 | -90.9% [100 µM] (active) and -100% [100 µM] (active) |
| Cc1ccc(/C=N/Nc2ccccn2)s1 | 13.4% [100 µM] (inactive) and 0.177% [100 µM] (active) |
| O=C(Nc1cccc(NC(=O)C(=O)C2CCC3=C(Sc4ccccc4N3)C2=O)n1)C(=O)C1CCC2=C(Sc3ccccc3N2)C1=O (stereo not drawn) | 51.4% [100 µM] (inactive) and 4.4% [100 µM] (active) |
| C=C(C)C(=O)OC1CC2(C)OC(=CC2=O)C(C)CC2OC(=O)C(=C)C12 (stereo not drawn) | -77.3% [100 µM] (active) |
| C/C(=C\COc1cc(O)c2c(c1)C(=O)c1cc(C)cc(O)c1C2=O)CCC1OC1(C)C (stereo not drawn) | 20.6% [100 µM] (inactive) and 2.66% [100 µM] (active) |
| CCCCCCCCCC(O)CC(=O)c1c(O)cccc1O (stereo not drawn) | -63.9% [100 µM] (active) and -46.7% [100 µM] (active) |
| NNc1[nH]c(=S)[nH]c1C(N)=O | 98.4% [100 µM] (inactive) and 70.9% [100 µM] (inactive) |
| CC1(C)S[C@H](CN)N[C@H]1C(=O)OC(c1ccccc1)c1ccccc1 | -8.91% [100 µM] (active) and -100% [100 µM] (active) |
| COC(=O)C(=O)C(C(=O)C(=O)Nc1nc2ccc(C)cc2s1)c1nc2ccc([N+](=O)[O-])cc2[nH]c1=O (stereo not drawn) | 60.3% [100 µM] (inactive) and 57.7% [100 µM] (inactive) |
| CNC(=S)/C(=N\Nc1nc[nH]c1C(N)=O)C(N)=S | 10.6% [100 µM] (inactive) and 4.26% [100 µM] (active) |
| Cn1c2c(c3ccccc3c1=O)C(=O)c1ccccc1-2 | 26.8% [100 µM] (inactive) and 7.69% [100 µM] (active) |
| O=C(O)CCCC(=O)Nn1c(Cc2ccc(Cl)cc2)n[nH]c1=O | 78.3% [100 µM] (inactive) and 78.8% [100 µM] (inactive) |
| COc1ccc(OC)c(N(CN2C(=O)CCC2C(=O)O)C(C)=O)c1 (stereo not drawn) | 86% [100 µM] (inactive) and 95.9% [100 µM] (inactive) |
| Cc1ccc(F)cc1NC(=O)O/N=C(\Cl)C(C)C | 72.4% [100 µM] (inactive) and 46.2% [100 µM] (inactive) |
| O=c1c2ccccc2nc(-c2ccccc2)n1/N=C/c1ccccc1[N+](=O)[O-] | 65.7% [100 µM] (inactive) and 73.8% [100 µM] (inactive) |
| Cc1cc2nn(C3CCCO3)nc2cc1C (stereo not drawn) | 79.7% [100 µM] (inactive) and 92.9% [100 µM] (inactive) |
| C[C@@H]1CC[C@H]2C(C)(C)[C@H]3C[C@@]12CC[C@@]3(C)O | 93.1% [100 µM] (inactive) and -100% [100 µM] (active) |
| Cc1ccc(NC(=O)/C(Cc2cc(=O)oc3cc(O)ccc23)=N\NC(C)(C)C)cc1C | 117% [100 µM] (inactive) and 97.1% [100 µM] (inactive) |

| SMILES | growth |
| --- | --- |
| C=C1C(=O)O[C@@H]2C[C@@]3(C)CC(=O)C=C(C)[C@@H]3C[C@H]12 | -74.2% [100 µM] (active) and -78.3% [100 µM] (active) |
| COc1ccc(/C=C2/NC(=S)N=C2Cl)cc1 | 82% [100 µM] (inactive) and 75% [100 µM] (inactive) |
| COc1cc(C)c2c(c1C=O)Oc1c(c(C)c(O)c3c1C(O)OC3=O)OC2=O (stereo not drawn) | 1.49% [100 µM] (active) and 87.3% [100 µM] (inactive) |
| COC(=O)c1cc(C#N)[nH]c1-c1ccsc1 | 9.03% [100 µM] (active) and -89.1% [100 µM] (active) |
| CCC1OC2(C)CC(C#N)(C#N)C1(C#N)C(=N)O2 (stereo not drawn) | 39.8% [100 µM] (inactive) |
| COC(=O)C(=O)C(C(=O)C(=O)Nc1ccccc1C(C)=O)c1nc2ccc(C(=O)c3ccccc3)cc2[nH]c1=O (stereo not drawn) | 25.6% [100 µM] (inactive) and 2.25% [100 µM] (active) |
| NC(Cc1ccc(S(=O)(=O)O)cc1)C(=O)NC(Cc1ccc(S(=O)(=O)O)cc1)C(=O)NC(Cc1ccc(S(=O)(=O)O)cc1)C(=O)NC(Cc1ccc(S(=O)(=O)O)cc1)C(=O)O (stereo not drawn) | 87.7% [100 µM] (inactive) and 83.5% [100 µM] (inactive) |
| COc1ccc2cc(CN3CCC(C4CCNCC4)CC3)ccc2c1 | -76.9% [100 µM] (active) and -23.4% [100 µM] (active) |
| CCO/C=N\C1=C(C#N)SC2=N/C(=C\c3ccc(OC)cc3)C(=O)N21 | 59.2% [100 µM] (inactive) and 48.6% [100 µM] (inactive) |
| C=CC(COC(=O)C(C)(C)OC(C)=O)c1ccc(OC(=O)C(C)C)c(OC)c1 (stereo not drawn) | -68.4% [100 µM] (active) and -69% [100 µM] (active) |
| C=CCn1c2c(c3ccccc3c1=O)C(=O)c1ccccc1-2 | 68.3% [100 µM] (inactive) and 23.2% [100 µM] (inactive) |
| CCCCCCCCCCCCC/C=C/[C@H]1[C@@H](C(=O)OC)N1S(=O)c1ccc(C)cc1 (stereo partly drawn) | 53.6% [100 µM] (inactive) and 36.2% [100 µM] (inactive) |
| CC(C)=CCc1cc(C2COc3cc4c(c(O)c3C2=O)C=CC(C)(C)O4)c(O)cc1O (stereo not drawn) | -75.7% [100 µM] (active) and -83.3% [100 µM] (active) |
| COc1ccc(-c2coc3c4c(ccc3c2=O)OCO4)cc1OC | 53.7% [100 µM] (inactive) and 32.9% [100 µM] (inactive) |
| CC(C)(C)c1cc(C2COC(=O)COCCOCC(=O)OCCOCCO2)cc(C(C)(C)C)c1O (stereo not drawn) | 70.6% [100 µM] (inactive) and 74.1% [100 µM] (inactive) |
| COc1cc2c(cc1C1COc3cc4occc4cc3C1=O)OCO2 (stereo not drawn) | 65.2% [100 µM] (inactive) and 62.9% [100 µM] (inactive) |
| CC1CC(C(=O)OC2OC(COC3OC(CO)C(OC4OC(C)C(O)C(O)C4O)C(O)C3O)C(O)C(O)C2O)C2CCC3(C)C(=CCC4(C)C3CCC3C(C)(CO)C(O)C(O)CC34C)C2C1C (stereo not drawn) | -87.6% [100 µM] (active) and -100% [100 µM] (active) |
| NC(=O)CC1OC(=O)Cc2cc3c(c(O)c21)C(=O)c1c(O)cccc1C3=O (stereo not drawn) | 30.4% [100 µM] (inactive) |
| Cc1cc(N(CCC#N)CCC#N)ccc1/C=N/NC(=O)c1cc(Cl)ccc1O | 43.8% [100 µM] (inactive) and 13.1% [100 µM] (inactive) |
